Results filed as inconclusive are left out. Activity calls are given as the source filed them. Calls follow the shape of the dose curve; as a rule, active = well fitted curve in the direction sought with a large enough effect; inconclusive = small, poorly fitted or top-dose-only effect, or another doubt; inactive = no such curve, though single readings can be large; an effect the other way counts as inactive or inconclusive.
How the values were obtained:
[1] = NS1 protein of Zika virus - qHTS assay to identify small molecule inhibitors in human HEK 293 cells (AID 1347053); also: nearly all actives have a fitted effect of over 55% in size; also: potency is read from the fitted curve at half-maximal effect
Method in brief: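 Compound-treated (1 h pre-infection) HEK 293 cells infected with ZIKV MR766, MOI = 0.5; after 24 h at 37 C, NS1 read by TR-FRET; data normalized to uninfected and infected controls.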

[2] = qHTS of pediatric cancer cell lines to identify multiple opportunities for drug repurposing: Primary screen for TC32 cells (AID 1347089); also: nearly all actives have a fitted effect of over 60% in size; also: potency is read from the fitted curve at half-maximal effect
Method in brief: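 TC32 cells, 500-1,000/well in growth medium, compound-treated 48 h at 37 °C; viability from CellTiter-Glo luminescence. Primary screen: MIPE 11-point (0.78 nM–46 µM final), NPC 8-point (0.59 nM–46 µM final); confirmatory at 11-point dilutions.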

[3] = qHTS of pediatric cancer cell lines to identify multiple opportunities for drug repurposing: Primary screen for SJ-GBM2 cells (AID 1347091); also: potency is read from the fitted curve at half-maximal effect
Method in brief: (§1)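 Viability measured as metabolically active cells via CellTiter-Glo luminescence following 48 hours of compound exposure, 11-point dilutions in confirmatory testing. 500-1,000 cells/well plated 5 hours before dosing; controls were DMSO and 2.3 µM bortezomib.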

[4] = qHTS of pediatric cancer cell lines to identify multiple opportunities for drug repurposing: Primary screen for A673 cells (AID 1347092); also: nearly all actives have a fitted effect of over 45% in size; also: potency is read from the fitted curve at half-maximal effect
Method in brief: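 A673 cells (500-1,000 cells/well) were treated 48 hours at 37 degrees C with compounds at 11-point (0.78 nM to 46 µM) or 8-point (0.59 nM to 46 µM) dilutions. Viability read by CellTiter-Glo luminescence; concentration-response curves fitted.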

[5] = qHTS of pediatric cancer cell lines to identify multiple opportunities for drug repurposing: Primary screen for SK-N-MC cells (AID 1347093); also: potency is read from the fitted curve at half-maximal effect
Method in brief: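 Metabolically active cells were quantified by ATP-dependent luminescence (CellTiter-Glo, 15 min at room temperature) following 48 h treatment. Cells had been plated at 500-1,000 per well and settled for 5 h beforehand.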

[6] = qHTS of pediatric cancer cell lines to identify multiple opportunities for drug repurposing: Primary screen for BT-37 cells (AID 1347094); also: potency is read from the fitted curve at half-maximal effect
Method in brief: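 Cells seeded at 500-1,000 cells/well in growth media, rested 5 hours at 37 degrees C, 5% CO2, then dosed; MIPE compounds at 11-point (from 0.78 nM) and NPC at 8-point (from 0.59 nM) final concentrations. Viability by CellTiter-Glo luminescence after 48 hours.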

[7] = qHTS of pediatric cancer cell lines to identify multiple opportunities for drug repurposing: Primary screen for DAOY cells (AID 1347090); also: series mostly up to about 46 µM; nearly all actives have a fitted effect of over 55% in size
Method in brief: as §1

Structure (SMILES)	Potency [1]	Potency [2]	Potency [3]	Potency [4]	Potency [5]	Potency [6]	Potency [7]
O=C(Cc1ccc(-c2ccc(OCCN3CCOCC3)cc2)cn1)NCc1ccccc1	74.3 nM (active)	117 nM (active)	18.7 nM (active)	23.5 nM (active)	26.4 nM (active)	68.5 nM (active)	
Nc1ccn([C@@H]2CS[C@H](CO)O2)c(=O)n1	inactive	inactive		inactive	inactive	inactive	inactive
COc1cc(C(=O)N2CCC(N3CCN(C)CC3)CC2)ccc1Nc1ncc2c(n1)N(C)c1ccccc1C(=O)N2C			18700 nM (active)	11800 nM (active)	10500 nM (active)	15300 nM (active)	
COc1c(N2C[C@@H]3CCCN[C@H]3C2)c(F)cc2c(=O)c(C(=O)O)cn(C3CC3)c12	inactive	inactive		inactive	inactive	inactive	inactive
CCn1cc(-c2ccnc3[nH]c(-c4cccc(CN(C)C)c4)cc23)c(-c2ccc(NC(=O)N(C)C)cc2)n1		104 nM (active)	83.3 nM (active)	4690 nM (active)	46.9 nM (active)	19300 nM (active)	

From PubChem BioAssay (NCATS)
